Reference: PubChem BioAssay (NCI)
Compounds without any hit were thinned out: in the full panel of roughly 83,000, 20% have a hit.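 Step 1: grow cells in 96-well plates. Step 2: add test compound at a single concentration. Step 3: incubate 48 h. Step 4: record percent growth.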 Unmarked numbers belong to inactive results. Active and inactive are the calls of the source. The calls were made as follows: active = growth percent below 10; inactive = the rest.

Legend:
Assay in all cases: NCI-60 one-dose screen, 48 h (100 = growth as untreated, 0 = no growth, -100 = all killed)
Conditions in all cases: 10 µM unless noted
T-47D breast = system: T-47D breast
BT-549 breast = system: BT-549 breast
MDA-MB-435 melanoma = system: MDA-MB-435 melanoma
SW-620 colon = system: SW-620 colon
MCF7 breast = system: MCF7 breast
HCT-116 colon = system: HCT-116 colon
HCC-2998 colon = system: HCC-2998 colon
KM12 colon = system: KM12 colon

Structure (SMILES) | growth (T-47D breast) | growth (BT-549 breast) | growth (MDA-MB-435 melanoma) | growth (SW-620 colon) | growth (MCF7 breast) | growth (HCT-116 colon) | growth (HCC-2998 colon) | growth (KM12 colon)
COc1cc(/C=C/C(=O)c2ccc(Nc3ncnc4ccccc34)cc2)cc(OC)c1 | 117% | 26.9% | -39.2% (active) | -66.1% (active) | 0.628% (active) | -87.3% (active) | -37.6% (active) | -49.8% (active)
CCN1C(=O)N(CC)C2C1NN=c1s/c(=C3\C(=O)Nc4ccccc43)c(=O)n12 (stereo unspecified) | 15.6% | 59.8% | -27.3% (active) | 26.1% | 28.7% | 14.2% | 31.8% | 15.1%
O=S(=O)(NCCCNc1nccc(-c2c(-c3ccc(F)c(O)c3)nc3sccn23)n1)c1ccc(F)cc1 | -1.88% (active) | 26.7% | -11.7% (active) | 11.8% | 4.13% (active) | 0.843% (active) | 4.68% (active) | 10.4%
COc1c(Cl)cc(Cl)c2ccc(C=C3C(=O)N(C)C(=O)N(C)C3=O)nc12 | 100% | 90.4% | 102% | 105% | 94.9% | -46.6% (active) | 101% | 101%
C=C1C(=O)O[C@H]2[C@H]1CC/C(CNC(=O)/C=C/c1ccc(Br)cc1)=C\CC[C@@]1(C)O[C@@H]21 | -41.3% (active) | -59.7% (active) | -47.8% (active) | -78.5% (active) | -66.7% (active) | -81.4% (active) | -92.6% (active) | 36.4%
CCCN=C(N)c1ccc(NC(=O)c2ccc(C(=O)Nc3ccc(C(N)=NCCC)cc3)cc2)cc1 | 77.6% | 93.9% | 90.2% | 104% | 87.8% | 92.2% | 109% | 95.5%
CCCCCCCCCCCCC1CCC/C=C\CCC(=O)O1 (stereo unspecified) | 90% | 112% | 104% | 103% | 95.6% | 91.1% | 104% | 110%
Cc1ccc(/C=C/C(=O)c2ccc(N)cc2)c(C)c1 | 101% | 89.6% | 77% | -69.1% (active) | 35% | 35.8% | 106% | 63.3%
CC(=O)c1cc2c(N)c(C(=O)Nc3cncc4ccccc34)sc2nc1C | 93.8% | 105% | 43.6% | 103% | 91.6% | 101% | 106% | 94.3%
CN1CCN(CC#CCNC(=O)[C@]23CCC(C)(C)C[C@H]2C2=CC[C@@H]4[C@@]5(C)Cc6c([nH]c7ccccc67)C(C)(C)[C@@H]5CC[C@@]4(C)[C@]2(C)CC3)CC1 | 94.4% | 101% | 47.2% | 46.8% | 32.4% | 22.5% | 80% | 52.3%
Cc1cc(C(=O)Nc2ncnc3nc[nH]c23)no1 | 103% | 106% | 102% | 96.1% | 93.3% | 105% | 104% | 99.5%
COc1cc(C2NC(c3cc(OC)c(OC)c(OC)c3)C(C#N)(C#N)C2(C#N)C#N)cc(OC)c1OC (stereo unspecified) | 96.4% | 101% | 101% | 95.8% | 95.5% | 91.1% | 98.7% | 99.5%
COc1cc2nc(-c3ccc(C(F)(F)F)cc3)cc(OCCCN3CCC(O)CC3)c2cc1OC | 24.7% | 26.5% | -29% (active) | 15.9% | 37.3% | 15% | 52.5% | 26.5%
CCCC1C(C(=O)OCC)=C(N)Oc2cc(O)ccc21 (stereo unspecified) | 88.8% | 94% | 90.6% | 97.1% | 103% | 88.3% | 105% | 98.2%
COc1ccc(-c2cnnc3c(-c4cccc(C(F)(F)F)c4)cnn23)cc1 | 48.9% | -34.9% (active) | 47.2% | 79.3% | 73.9% | 2.24% (active) | 81.5% | 82.6%
Clc1ccc(N2N=C(c3cccc(Nc4ccncc4)c3)CC2c2ccccc2)cc1 (stereo unspecified) | 96.9% | 92.9% | 67.5% | 86.2% | 76.2% | -78.7% (active) | 97% | 90.4%

Structure (SMILES) | growth (T-47D breast) | growth (BT-549 breast) | growth (MDA-MB-435 melanoma) | growth (SW-620 colon) | growth (MCF7 breast) | growth (HCT-116 colon) | growth (HCC-2998 colon) | growth (KM12 colon)
S=c1[nH]cccc1-c1nnc2n1Nc1nc3ccccc3cc1CS2 | 95.4% | 100% | 106% | 99.4% | 103% | 94.9% | 98.5% | 109%
COc1cc2nc(-c3ccc(-c4nn[nH]n4)cc3)[nH]c(=O)c2cc1OC | 102% | 251% | 105% | 107% | 98.9% | 104% | 114% | 126%
COc1cc(NCC(C)(O)CN(CC(C)C)CC(C)C)c2nc(C)ccc2c1 (stereo unspecified) | 7.65% (active) | 92.4% | 102% | 86.5% | -46.1% (active) | 66.3% | 75.5% | 63.2%
CCCCN(CCCC)CCc1c(C)cc(C)c(CCN(CCCC)CCCC)c1O | 5.78% (active) | 43.3% | 17.1% | 24.1% | 12.8% | 6.6% (active) | 19.6% | 41.4%
CC(C)NC(=O)N1C(=O)CCC1NNC(=O)c1ccc([N+](=O)[O-])cc1 (stereo unspecified) | 94.9% | 102% | 98.6% | 112% | 97.8% | 95.7% | 98.6% | 102%
CC(=O)OCC(=O)C1(O)C(C)CC2C3C=C(C)C4=Cc5c(cnn5-c5ccccc5)CC4(C)C3C(O)CC21C (stereo unspecified) | 40.4% | 21.5% | 33.7% | -30% (active) | 12.8% | 3.77% (active) | 13.5% | -28.7% (active)
COc1ccc(C(O)c2cc3c(N)c(C(=O)Nc4cccc(OC)c4)sc3nc2C)cc1 (stereo unspecified) | 62.8% | 26.5% | -9.54% (active) | 19.9% | 17.8% | 5.98% (active) | 5.05% (active) | 2.91% (active)
N#CSCC1CC(O)(c2ccccc2)C(c2ccccc2)C(c2ccc(F)cc2)O1 (stereo unspecified) | 9.18% (active) | 5.69% (active) | -0.166% (active) | -1.6% (active) | 5.64% (active) | -63.9% (active) | 74.8% | 4.67% (active)
CCCCCN1C=C/C(=C\C(=O)N(C)c2ccc(Br)cc2)c2ccccc21 | 84.3% | 108% | 101% | 94.4% | 91% | 80.7% | 102% | 103%
COc1ccc(Cc2nc3cc(OC)c(OC)cc3c(=O)[nH]2)cc1 | 96% | 159% | 87.3% | 14.3% | 91.6% | 72.6% | 53.7% | 18.9%
COc1ccc(C(=O)c2cc3c(N)c(C(=O)Nc4cccc(Cl)c4C)sc3nc2C)cc1 | 40.9% | 36.9% | -6.97% (active) | 23.2% | 19.4% | 7.35% (active) | 17.1% | 10.6%
CCC(=O)c1ccc(O)c(OC)c1 | 109% | 114% | 114% | 101% | 108% | 91.2% | 101% | 113%
Cc1ccc(C(=O)Nc2ccccc2C(=O)N/N=C(\c2ccccc2)c2ccccn2)cc1 | 13.4% | 13.5% | 28% | 37.3% | 11.9% | 17.9% | 29.7% | 26%
ClCC1(Cn2cnc3c(Cl)nc(Cl)nc32)COC1 | 72% | 108% | 87.6% | 66.3% | 76.1% | 13.7% | -6.15% (active) | 97.5%
CC(=O)NCCCS(=O)(=O)O | 102% | 110% | 99.9% | 90.9% | 101% | 98.5% | 102% | 102%
N#C/C(=C\c1ccc(Br)cc1)n1nnc2cccc(F)c21 | 21.7% | 17.6% | -18% (active) | -48% (active) | 12.6% | 2.67% (active) | 19.2% | 7.22% (active)
